Reference: PubChem BioAssay (Tox21)
Where “and” joins values, the source holds several entries; their conditions need not be identical. Equal values may be shown once. Records with an inconclusive call do not appear. The source holds several records for some structures; these can differ, active in one and inactive in another. Calls of active or inactive are those of the source. Unless noted, calls follow the shape of the dose curve; as a rule, active = well fitted curve in the direction sought with a large enough effect in the repeat runs; inconclusive = weak or mixed curves; inactive = no such curve, though single readings can be large; an effect the other way counts as inactive or inconclusive.

Assays:
[1] = qHTS assay for small molecule agonists of the p53 signaling pathway (AID 651631; calls by dose curve; also: nearly all actives have a fitted effect of over 15% in size; also: potency is read from the fitted curve at half-maximal effect)
How it was run: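 HCT-116 cells carrying a stable p53 response element–beta-lactamase reporter were plated, rested 5 h at 37 °C, then exposed to compound in DMSO for 16 h at 37 °C; reporter activity was read as FRET substrate fluorescence after 2 h at room temperature.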

[2] = qHTS assay for small molecule agonists of the p53 signaling pathway - cell viability (AID 651633; calls by dose curve; also: series mostly up to about 83 µM; nearly all actives have a fitted effect of over 30% in size)
How it was run: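 p53RE-bla cells were treated with compound for 16 hours at 37 C. Cytotoxicity was then measured as CellTiter-Glo luminescence after 30 min at room temperature.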

[3] = qHTS assay for small molecule disruptors of the mitochondrial membrane potential - cell viability (AID 720634; calls by dose curve;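 also: human HepG2 liver cancer cells; series mostly up to about 83 µM; nearly all actives have a fitted effect of over 20% in size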)
How it was run: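 Cytotoxicity was measured by ATP quantitation in HepG2 wells that had first been treated with compound for 1 hr and stained with m-MPI dye; CellTiter-Glo incubation was 30 min at room temperature.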

[4] = qHTS assay for small molecule disruptors of the mitochondrial membrane potential (AID 720635); also: potency is read from the fitted curve at half-maximal effect
How it was run: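 HepG2 cells exposed to compound 1 hr at 37C, then Mito-MPS dye 30 min. Ratio read of aggregate (540/590 nm) versus monomer (490/535 nm) fluorescence.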

[5] = qHTS assay to test for compound auto fluorescence at 590 nm (red) in HepG2 cells (AID 720674)
How it was run: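 Fluorescence at 590 nm emission following 540 nm excitation was recorded from HepG2 wells one hour after compound transfer, with DMSO-only wells as vehicle and Rose Bengal sodium equivalency as the scale.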

[6] = qHTS assay to test for compound auto fluorescence at 535 nm (green) in HepG2 cells (AID 720675)
[7] = qHTS assay to test for compound auto fluorescence at 460 nm (blue) in HEK293 cells (AID 720678)
How it was run: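 Intrinsic compound fluorescence is recorded in live HEK293 cultures after overnight incubation at 37C, 5% CO2, using excitation 405 nm and emission 460 nm. Values are referenced to triamterene.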

[8] = qHTS assay to test for compound auto fluorescence at 590 nm (red) in HEK293 cells (AID 720679)
How it was run: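 Red autofluorescence, HEK293 cells: 2,000 cells/well; attach 4-5 hr 37C; add 23 nL cpd or DMSO; incubate o/n 37C 5% CO2; read Ex540/Em590; Rose Bengal sodium reference.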

[9] = qHTS assay to test for compound auto fluorescence at 535 nm (green) in HEK293 cells (AID 720680)
[10] = qHTS assay to test for compound auto fluorescence at 460 nm (blue) in HEK293 cell free culture (AID 720681)
How it was run: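 Compounds were added to cell-free DMEM with 10% FBS and fluorescence read directly. The blue channel used 405 nm excitation and 460 nm emission, with triamterene as the reference fluorophore.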

[11] = qHTS assay to test for compound auto fluorescence at 535 nm (green) in HEK293 cell free culture (AID 720682)
How it was run: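 Read-out: 485/535 nm fluorescence intensity, calibrated against fluorescein. Medium only (DMEM + 10% FBS, no cells); test compound or DMSO vehicle added by pintool before plate reading.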

[12] = qHTS assay to test for compound auto fluorescence at 590 nm (red) in HEK293 cell free culture (AID 720683)
How it was run: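 Cell-free wells of DMEM with 10% FBS received compound, and intrinsic fluorescence was read at excitation/emission 540/590 nm. Values expressed as equivalence to Rose Bengal sodium.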

[13] = qHTS assay to test for compound auto fluorescence at 590 nm (red) in HepG2 cell free culture (AID 720684)
How it was run: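 Rose Bengal sodium served as the reference for red signal. Test compounds were dispensed into serum-containing MEM (10% FBS) without cells, and plates were read at 540/590 nm.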

[14] = qHTS assay to test for compound auto fluorescence at 460 nm (blue) in HepG2 cell free culture (AID 720685)
How it was run: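 Cell-free plates of MEM plus 10% FBS received 23 nL compound or DMSO vehicle; blue-channel (405/460 nm) intensity scored against triamterene as reference fluorophore.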

[15] = qHTS assay to test for compound auto fluorescence at 535 nm (green) in HepG2 cell free culture (AID 720686)
[16] = qHTS assay to test for compound auto fluorescence at 460 nm (blue) in HepG2 cells (AID 720687)
How it was run: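 HepG2 cells in MEM with 10% FBS, attached overnight at 37 C, were exposed to compound or DMSO for 1 hr at 37 C, 5% CO2. Blue fluorescence was read at 405/460 nm, with triamterene as reference fluorophore.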

[17] = target: Glucocorticoid receptor (Homo sapiens) (UniProt P04150); test: qHTS assay to identify small molecule agonists of the glucocorticoid receptor (GR) signaling pathway (AID 720691; active = well fitted activation curve with a large enough effect in the signal ratio in the repeat runs, not every such curve was filed as active; the % refers to the signal ratio)
How it was run: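 Steps: seed GR-bla HeLa cells, incubate 4 h at 37 C/5% CO2; pin-transfer DMSO-dissolved compounds; incubate 18 h at 37 C; add LiveBLAzer B/G FRET substrate; after 2 h at room temperature, measure fluorescence.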

[18] = target: Glucocorticoid receptor (Homo sapiens) (UniProt P04150); test: qHTS assay to identify small molecule antagonists of the glucocorticoid receptor (GR) signaling pathway (AID 720692; active = well fitted inhibition curve with a large enough effect in the signal ratio in the repeat runs, not every such curve was filed as active; the % refers to the signal ratio; also: potency is read from the fitted curve at half-maximal effect)
How it was run: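 Antagonism was scored as loss of dexamethasone-driven (5 nM final) reporter signal in HeLa cells bearing a glucocorticoid response element–beta-lactamase construct, after 18 h compound exposure at 37 C and 2 h FRET substrate loading.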

[19] = qHTS assay for small molecules that induce genotoxicity in human embryonic kidney cells expressing luciferase-tagged ATAD5 - cell viability (AID 651634; calls by dose curve; also: nearly all actives have a fitted effect of over 25% in size)
How it was run: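 Cells (HEK293T, luciferase-tagged ATAD5) are seeded at 2,000 per well, dosed with compound or DMSO vehicle, and incubated 15.5 hr at 37C and 5% CO2. CellTiter-Fluor is added for 30 min before fluorescence is measured.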
% is scaled to controls: 0 for no effect and ±100 for the full control effect.

Glucocorticoid receptor (Homo sapiens), sequence (P04150 whole entry, looked up): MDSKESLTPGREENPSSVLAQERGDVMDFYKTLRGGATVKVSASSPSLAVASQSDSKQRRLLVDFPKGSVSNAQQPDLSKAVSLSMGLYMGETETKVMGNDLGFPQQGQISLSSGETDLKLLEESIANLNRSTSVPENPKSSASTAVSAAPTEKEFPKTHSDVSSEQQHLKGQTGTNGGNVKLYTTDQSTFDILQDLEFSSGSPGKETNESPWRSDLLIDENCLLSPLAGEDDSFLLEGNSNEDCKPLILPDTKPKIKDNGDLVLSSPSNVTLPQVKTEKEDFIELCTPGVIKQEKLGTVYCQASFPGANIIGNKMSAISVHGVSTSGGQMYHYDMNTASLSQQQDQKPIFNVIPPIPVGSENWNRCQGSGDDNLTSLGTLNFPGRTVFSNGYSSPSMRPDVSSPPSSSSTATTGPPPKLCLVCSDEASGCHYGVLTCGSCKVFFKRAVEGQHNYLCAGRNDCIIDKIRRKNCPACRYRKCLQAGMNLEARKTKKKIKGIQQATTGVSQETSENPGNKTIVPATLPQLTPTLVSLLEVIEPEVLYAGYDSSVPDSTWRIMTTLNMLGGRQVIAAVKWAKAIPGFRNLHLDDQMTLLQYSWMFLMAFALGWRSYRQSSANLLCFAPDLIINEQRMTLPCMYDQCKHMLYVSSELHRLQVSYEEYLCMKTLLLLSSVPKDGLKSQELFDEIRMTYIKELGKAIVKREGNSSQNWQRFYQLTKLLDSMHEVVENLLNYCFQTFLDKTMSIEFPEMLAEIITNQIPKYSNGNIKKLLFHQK

CC[C@H]1CC[C@H](NCc2cc3c(cc2OC)[C@H]2C[C@H]2C(=O)N3C)[C@H](c2ccccc2)N1
active: Potency [1] 6.86 µM
inactive: Potency [2] | Potency [3] | Potency [4] | outcome [5] | outcome [6] | outcome [7] | outcome [8] | outcome [9] | outcome [10] | outcome [11] | outcome [12] | outcome [13] | outcome [14] | outcome [15] | outcome [16] | Potency [17] | Potency [18]

C=CCc1cc(OC)c(O)c(C(=O)NCCO)c1
inactive: Potency [1] | Potency [19] | Potency [3] | Potency [4] | outcome [5] | outcome [6] | outcome [7] | outcome [8] | outcome [9] | outcome [10] | outcome [11] | outcome [12] | outcome [13] | outcome [14] | outcome [15] | outcome [16] | Potency [17] | Potency [18]

CS(=O)(=O)c1ccc([C@@H](O)[C@@H](CF)NC(=O)C(Cl)Cl)cc1
inactive: Potency [1] | Potency [2] | Potency [3] | Potency [4] | fluorescence, relative to Rose Bengal [5] -0.165% [at 18.6 µM] | fluorescence, % of fluorescein control [6] -0.0021% [at 18.6 µM] | fluorescence, % of triamterene [7] -0.0281% [at 18.6 µM] | fluorescence, % of fluorescent control [8] 0.0865% [at 18.6 µM] | fluorescence, % of fluorescein [9] 0.0111% [at 18.6 µM] | fluorescence, % of fluorescent control [10] 0.0627% [at 18.6 µM] | activity change [11] -0.0234% [at 18.6 µM] | fluorescence, % of fluorescent control [12] -0.0638% [at 18.6 µM] | fluorescence, % of Rose Bengal [13] 0.294% [at 18.6 µM] | fluorescence, % of fluorescent control [14] -0.0062% [at 18.6 µM] | fluorescence, % of fluorescein control [15] -0.0102% [at 18.6 µM] | fluorescence, % of fluorescent control [16] -0.0647% [at 18.6 µM] | Potency [17] | Potency [18]

Cc1ccccc1C(=O)Nc1ccc(C(=O)N2CCCC(O)c3cc(Cl)ccc32)c(C)c1 (stereo unspecified)
inactive: Potency [1] | Potency [2] | Potency [19] | Potency [3] | outcome [5] | outcome [6] | outcome [7] | outcome [8] | outcome [10] | outcome [11] | outcome [12] | outcome [13] | outcome [14] | outcome [15] | outcome [16]
active: Potency [4] 10.6 µM

CC(C)NC[C@@H](O)COc1cccc2ccccc12
inactive: Potency [1] | Potency [2] | Potency [19] | Potency [3] | outcome [5] | outcome [6] | outcome [7] | outcome [8] | outcome [9] | outcome [10] | outcome [11] | outcome [12] | outcome [13] | outcome [14] | outcome [15] | outcome [16]

CCCc1c2oc(C(=O)O)cc(=O)c2cc2c(=O)cc(C(=O)O)n(CC)c12
inactive: Potency [1] | Potency [19] | Potency [3] | Potency [4] | outcome [5] | outcome [6] | outcome [7] | outcome [8] | outcome [10] | outcome [11] | outcome [12] | outcome [13] | outcome [15] | outcome [16] | Potency [17] | Potency [18]

CC(C)C1=CC2=CC[C@@H]3[C@](C)(CCC[C@@]3(C)C(=O)O)[C@H]2CC1
inactive and 54.9 µM (active): Potency [18]
inactive: Potency [1] | Potency [2] | Potency [19] | Potency [3] | Potency [4] | outcome [5] | outcome [6] | outcome [7] | outcome [8] | outcome [9] | outcome [10] | outcome [11] | outcome [12] | outcome [13] | outcome [14] | outcome [15] | outcome [16] | Potency [17]

CC1=C(O)C(=O)OC1C (stereo unspecified)
inactive: Potency [1] | Potency [2] | Potency [19] | Potency [3] | Potency [4] | outcome [5] | outcome [6] | outcome [7] | outcome [8] | outcome [9] | outcome [10] | outcome [11] | outcome [12] | outcome [13] | outcome [14] | outcome [15] | outcome [16] | Potency [17] | Potency [18]

CO[Si](C)(C)OC
inactive: Potency [1] | Potency [2] | Potency [19] | Potency [3] | outcome [5] | outcome [6] | outcome [7] | outcome [8] | outcome [9] | outcome [10] | outcome [11] | outcome [12] | outcome [13] | outcome [14] | outcome [15] | outcome [16] | Potency [17] | Potency [18]

CC(C)S
inactive: Potency [1] | Potency [2] | Potency [19] | Potency [3] | Potency [4] | outcome [5] | outcome [6] | outcome [7] | outcome [8] | outcome [9] | outcome [10] | outcome [11] | outcome [12] | outcome [13] | outcome [14] | outcome [15] | outcome [16] | Potency [17] | Potency [18]

CN(C)CC[C@@H](c1ccc(Cl)cc1)c1ccccn1
inactive: Potency [1] | Potency [2] | Potency [19] | Potency [3] | Potency [4] | outcome [5] | outcome [6] | outcome [7] | outcome [8] | outcome [9] | outcome [10] | outcome [11] | outcome [12] | outcome [13] | outcome [14] | outcome [15] | outcome [16] | Potency [17] | Potency [18]

CCOc1ccc2nc(N)sc2c1
inactive: Potency [1] | Potency [2] | outcome [5] | outcome [6] | outcome [7] | outcome [8] | outcome [9] | outcome [10] | outcome [11] | outcome [12] | outcome [13] | outcome [15] | outcome [16] | Potency [17] | Potency [18]
